Screening results from PubChem BioAssay.
This is a sample that favours compounds with a hit; in the whole collection about 4.2% have one here.
hgDAF-12 ag = activates the H. glycines DAF-12 receptor ligand-binding domain. HEK293 GAL4-hgDAF12 UAS-luciferase reporter, agonist luminescence; normalized to butyrate control. activation, % at 6.8 µM. actives 1.8% (n = 370,000);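 active = activation above a cutoff set at the mean of all screened compounds plus 3 SD, cut at about 10% in these data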;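 note: 0% = DMSO wells and 100% = sodium butyrate wells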
DAX1 inh = DAX1 (NR0B1) inhibition, primary screen; HEK293T StAR-luciferase reporter, SF-1/DAX-1 repression relief; inhibition, % at 6.8 µM; actives 1.1% (n = 370,000); AID 652010;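 active = inhibition above the mean over all tested compounds plus 3 SD, cut at about 3.6% in these data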;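 note: 0% = DAX-1 cells with DMSO and 100% = cells lacking DAX-1 with DMSO; higher inhibition means more luminescence from relief of DAX-1 repression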
esBAF inh = blocks esBAF chromatin remodeling in mouse ES cells | actives 2% (n = 350,000) | Bmi1-luciferase knock-in reporter, 24 h; 100% = twice the neutral-well signal | AID 602393 | reporter increase, % at 12.5 µM; in the data active = activation above about 40%;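 note: 0% = median of the plate's neutral control wells and 100% = double that signal; a rise in the Bmi1 reporter signal indicates esBAF inhibition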
hcDAF-12 act = activates DAF-12 receptor from parasite H. contortus; actives 1.4% (n = 370,000); HEK293 hcDAF-12 lit1-tk-luc reporter, luminescence; 0% DMSO, 100% Δ7-dafachronic acid; AID 652067; activation, % at 6.8 µM;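 active = activation above the mean of all tested compounds plus 3 SD, cut at about 5.5% in these data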;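 note: 100% = response to 3 µM Δ7-dafachronic acid high control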
ssDAF-12 act = activates DAF-12 receptor from parasite S. stercoralis; activation, % at 6.8 µM; HEK293 ssDAF-12/GRIP1 lit1-tk-luc reporter, luminescence; % of 3 µM dafachronic acid response; actives 1% (n = 370,000);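 active = activation above the mean over all tested compounds plus 3 SD, cut at about 0.9% in these data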;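 note: 0% = DMSO-only wells and 100% = 3 µM delta7-dafachronic acid wells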
Wnt bcat act = activates Wnt/beta-catenin signaling in a reporter cell assay; activator, plate reader; activation, % at 9.35 µM; actives 1.2% (n = 300,000); AID 743398; in the data active = activation above about 30%, passing the limit was not always enough;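 note: 0% = neutral control wells and 100% = positive control wells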
Active calls of the source: *; ? = inconclusive; . = not tested or not shown.

SMILES	hgDAF-12 ag	DAX1 inh	esBAF inh	hcDAF-12 act	ssDAF-12 act	Wnt bcat act
O=C(O)c1cccc(N2C(=O)c3ccc(C(=O)c4cccc([N+](=O)[O-])c4)cc3C2=O)c1	3	0	-10	0	5.8*	1
COc1ccc(C)cc1NC(=O)C1COc2ccccc2O1 (stereo not given)	2	4.2*	20	3	-1	5
CCCN1[C@@H]2c3ccc(/C=C/c4ccccc4)c(=O)n3C[C@H]1[C@H](CO)[C@H]2C(=O)NCC1CC1	.	.	-1	.	.	.
Cc1ccc(S(=O)(=O)Nc2ccc3c(c2)CC(=O)N([C@@H](C)CO)C[C@H](C)[C@@H](CN(C)C)O3)cc1	.	.	1	.	.	.
Cn1cc(-c2coc3c(C(=O)NCc4ccco4)cccc23)cn1	.	.	72*	.	.	.
COc1cccc(/C=C2\SC(N3CCCC(C)C3)=NC2=O)c1OC (stereo not given)	5	0	73*	0	-1	3
Cc1ccc(/C=C2\SC(N3CCCCC3)=NC2=O)cc1	5	0	42*	2	-1	7
CCCNC(=O)N(C)C[C@H]1Oc2ncc(-c3ccccc3)cc2C(=O)N([C@H](C)CO)C[C@@H]1C	.	.	1	.	.	.
O=c1c2ccccc2oc2ccc(Oc3ccccc3)cc12	9	2	31	3	0	54*
Cc1ccc(OCCOCCn2cnc3ccccc3c2=O)c([N+](=O)[O-])c1	5	0	.	-1	-2	-1
C=CCSc1nc2c(C(=O)OCC)nnn2c2ccccc12	0	0	2	2	0	-2
O=C(Nc1nccs1)[C@H]1[C@H](CO)[C@H]2Cn3c(ccc(-c4ccccc4)c3=O)[C@H]2N1CC1CCCC1	.	.	5	.	.	.
Cc1noc(C)c1S(=O)(=O)N(C)C[C@@H]1OCCCC[C@H](C)Oc2ccc(NC(=O)NC3CCCCC3)cc2C(=O)N([C@H](C)CO)C[C@@H]1C	.	.	9	.	.	.
CC(C)NC(=O)N[C@@H]1C=C[C@H](CC(=O)N2CCCCC2)O[C@H]1CO	.	.	-3	.	.	.
O=C(Nc1ccccc1)C1=C[C@@H](c2ccc(Br)cc2)C[C@@H](OCCCCO)O1	5	0	57*	2	0	23
C[C@@H]1CN([C@H](C)CO)C(=O)c2cc(NC(=O)Nc3cccc4ccccc34)ccc2O[C@@H](C)CCCCO[C@H]1CN(C)Cc1ccncc1	.	.	-2	.	.	.
COc1ccc(C(=O)Nc2cc(C)on2)cc1	10	2	-7	1	1	47*
CCCN1[C@H](C(=O)NCCOC)[C@@H](CO)[C@@H]2Cn3c(ccc(-c4cccc(C(=O)N(C)C)c4)c3=O)[C@@H]21	.	.	-1	.	.	.
O=C(COc1ncnc2ccccc12)c1ccc(Cl)cc1	11*	2	?	1	-1	10
C[C@H]1CCCCO[C@H](CN(C)S(=O)(=O)c2cn(C)cn2)[C@@H](C)CN([C@@H](C)CO)C(=O)c2cc(N(C)C)ccc2O1	.	.	-2	.	.	.
O=C(O)c1ccc(/C=C(\c2nc3ccccc3[nH]2)c2nc3ccccc3s2)cc1	5	0	.	2	0	42*
COc1ccc(-c2noc(C3CCCN(C(=O)Nc4ccc(C)c(F)c4)C3)n2)cc1 (stereo not given)	4	-1	.	-1	-1	.
C[C@H](CO)N1C[C@H](C)[C@H](CN(C)Cc2ccc(-c3ccccc3)cc2)Oc2ncc(C#CCN(C)C)cc2C1=O	.	.	-3	.	.	.
O=C(C[C@@H]1C[C@@H]2c3cc(NC(=O)CC4CC4)ccc3O[C@@H]2[C@H](CO)O1)NCc1ccc2c(c1)OCO2	.	.	-6	.	.	.
O=C(O)c1cc(-c2ccc(/C=C3\NC(=O)N(c4ccccc4)C3=O)o2)ccc1Cl	0	0	6	0	-1	9
C[C@H](CO)N1C[C@H](C)[C@@H](CN(C)S(=O)(=O)c2ccc(F)cc2)OCCCC[C@H](C)Oc2ccc(NS(=O)(=O)c3cn(C)cn3)cc2C1=O	.	.	-13	.	.	.
